Common to all, as to test: PBM; 200 nM protein, PBS
Holding throughout (conditions): dsDNA, one strand shown

For test [1], the target named is HOXA4 (Homo sapiens, UniProt Q00056 201-287, W262R).
In test [2] the target is HOXA4 (Homo sapiens, UniProt Q00056 201-287, R217L).
The target in test [3] is HOXA4 (Homo sapiens, UniProt Q00056 201-287).
Test [4] concerns the target HOXA4 (Homo sapiens, UniProt Q00056 201-287, W262F).
For another test, the target named is HOXD13 (Homo sapiens, UniProt P35453 263-343).
Sequence of HOXD13 (P35453 263-343): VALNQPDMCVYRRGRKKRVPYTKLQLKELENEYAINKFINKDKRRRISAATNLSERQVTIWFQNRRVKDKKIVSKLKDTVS

Sequence of HOXA4 (Homo sapiens, UniProt Q00056 201-287, R217L) (Q00056 201-287 R217L): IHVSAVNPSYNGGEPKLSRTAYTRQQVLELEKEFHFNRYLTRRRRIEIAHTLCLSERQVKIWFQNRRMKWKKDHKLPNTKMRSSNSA
Sequence of HOXA4 (Homo sapiens, UniProt Q00056 201-287, W262R) (Q00056 201-287 W262R): as the sequence (Q00056 201-287 R217L) above, with L17R, W62R counted along it
Sequence of HOXA4 (Homo sapiens, UniProt Q00056 201-287, W262F) (Q00056 201-287 W262F): as the sequence (Q00056 201-287 R217L) above, with L17R, W62F counted along it
Sequence of HOXA4 (Homo sapiens, UniProt Q00056 201-287) (Q00056 201-287): as the sequence (Q00056 201-287 R217L) above, with L17R counted along it

Take CCAGCCGG: the binding signal in the test with HOXA4 [1] was 9.8 upbm affinity estimate (log intensity, higher = more binding, comparable within an allelic series); in the test with HOXA4 [2], 9.68 upbm affinity estimate (log intensity, higher = more binding, comparable within an allelic series); with HOXA4 [3] it was 9.56 upbm affinity estimate (log intensity, higher = more binding, comparable within an allelic series); in the test with HOXA4 [4] it was 9.77 upbm affinity estimate (log intensity, higher = more binding, comparable within an allelic series).
Turning to GATTTATA, the binding signal with HOXA4 [1] is 10.4 upbm affinity estimate (log intensity, higher = more binding, comparable within an allelic series); with HOXA4 [3] it was 11.4 upbm affinity estimate (log intensity, higher = more binding, comparable within an allelic series).
On to AGGGCGAG, for which the binding signal with HOXA4 [1] was 9.83 upbm affinity estimate (log intensity, higher = more binding, comparable within an allelic series); in the test with HOXA4 [2], 9.74 upbm affinity estimate (log intensity, higher = more binding, comparable within an allelic series); with HOXA4 [3], 9.74 upbm affinity estimate (log intensity, higher = more binding, comparable within an allelic series); with HOXA4 [4], 9.91 upbm affinity estimate (log intensity, higher = more binding, comparable within an allelic series).
Turning to CCACGCCC, the binding signal is 9.84 upbm affinity estimate (log intensity, higher = more binding, comparable within an allelic series) in the test with HOXA4 [1]; 9.85 upbm affinity estimate (log intensity, higher = more binding, comparable within an allelic series) with HOXA4 [2]; 9.64 upbm affinity estimate (log intensity, higher = more binding, comparable within an allelic series) with HOXA4 [3]; 9.99 upbm affinity estimate (log intensity, higher = more binding, comparable within an allelic series) with HOXA4 [4].
With CCTCCGTC, the binding signal is 9.85 upbm affinity estimate (log intensity, higher = more binding, comparable within an allelic series) in the test with HOXA4 [1]; 9.8 upbm affinity estimate (log intensity, higher = more binding, comparable within an allelic series) with HOXA4 [2]; 9.63 upbm affinity estimate (log intensity, higher = more binding, comparable within an allelic series) in the test with HOXA4 [3]; 9.84 upbm affinity estimate (log intensity, higher = more binding, comparable within an allelic series) in the test with HOXA4 [4].
With CATGATTA, the binding signal in the test with HOXA4 [1] was 10.4 upbm affinity estimate (log intensity, higher = more binding, comparable within an allelic series); with HOXA4 [2], 11.4 upbm affinity estimate (log intensity, higher = more binding, comparable within an allelic series); with HOXA4 [3], 12.6 upbm affinity estimate (log intensity, higher = more binding, comparable within an allelic series); with HOXA4 [4] it was 10.8 upbm affinity estimate (log intensity, higher = more binding, comparable within an allelic series).
CCTGCTCC: the binding signal was 9.98 upbm affinity estimate (log intensity, higher = more binding, comparable within an allelic series) with HOXA4 [1]; 9.88 upbm affinity estimate (log intensity, higher = more binding, comparable within an allelic series) with HOXA4 [2]; 9.83 upbm affinity estimate (log intensity, higher = more binding, comparable within an allelic series) with HOXA4 [3]; 9.97 upbm affinity estimate (log intensity, higher = more binding, comparable within an allelic series) in the test with HOXA4 [4].
Turning to CAGGGGGA, the binding signal with HOXA4 [1] is 9.68 upbm affinity estimate (log intensity, higher = more binding, comparable within an allelic series); in the test with HOXA4 [2] it was 9.64 upbm affinity estimate (log intensity, higher = more binding, comparable within an allelic series); with HOXA4 [3] it was 9.87 upbm affinity estimate (log intensity, higher = more binding, comparable within an allelic series); with HOXA4 [4], 9.7 upbm affinity estimate (log intensity, higher = more binding, comparable within an allelic series).
Consider TGATGACA, for which the binding signal with HOXA4 [1] is 10.2 upbm affinity estimate (log intensity, higher = more binding, comparable within an allelic series); in the test with HOXA4 [3], 11.8 upbm affinity estimate (log intensity, higher = more binding, comparable within an allelic series).
Consider AGTCCTTC, for which the binding signal was 9.96 upbm affinity estimate (log intensity, higher = more binding, comparable within an allelic series) with HOXA4 [1]; 9.81 upbm affinity estimate (log intensity, higher = more binding, comparable within an allelic series) with HOXA4 [2]; 9.61 upbm affinity estimate (log intensity, higher = more binding, comparable within an allelic series) with HOXA4 [3]; 9.89 upbm affinity estimate (log intensity, higher = more binding, comparable within an allelic series) in the test with HOXA4 [4].
Consider ACCCGTAG, for which the binding signal with HOXA4 [1] was 9.8 upbm affinity estimate (log intensity, higher = more binding, comparable within an allelic series); with HOXA4 [2], 9.7 upbm affinity estimate (log intensity, higher = more binding, comparable within an allelic series); with HOXA4 [3], 9.84 upbm affinity estimate (log intensity, higher = more binding, comparable within an allelic series); in the test with HOXA4 [4], 9.82 upbm affinity estimate (log intensity, higher = more binding, comparable within an allelic series).
With CACGGTGC, the binding signal is 9.98 upbm affinity estimate (log intensity, higher = more binding, comparable within an allelic series) with HOXA4 [1]; 9.8 upbm affinity estimate (log intensity, higher = more binding, comparable within an allelic series) with HOXA4 [2]; 9.75 upbm affinity estimate (log intensity, higher = more binding, comparable within an allelic series) in the test with HOXA4 [3]; 9.86 upbm affinity estimate (log intensity, higher = more binding, comparable within an allelic series) with HOXA4 [4].
ACCTGCCG: the binding signal with HOXA4 [1] is 9.93 upbm affinity estimate (log intensity, higher = more binding, comparable within an allelic series); in the test with HOXA4 [2] it was 9.82 upbm affinity estimate (log intensity, higher = more binding, comparable within an allelic series); with HOXA4 [3], 9.98 upbm affinity estimate (log intensity, higher = more binding, comparable within an allelic series); with HOXA4 [4], 9.88 upbm affinity estimate (log intensity, higher = more binding, comparable within an allelic series).
As to TAAAATTA, the binding signal with HOXA4 [1] is 10.3 upbm affinity estimate (log intensity, higher = more binding, comparable within an allelic series); in the test with HOXA4 [3], 12.2 upbm affinity estimate (log intensity, higher = more binding, comparable within an allelic series).
As to GACCCCCC, the binding signal with HOXA4 [1] is 9.49 upbm affinity estimate (log intensity, higher = more binding, comparable within an allelic series); in the test with HOXA4 [2] it was 9.56 upbm affinity estimate (log intensity, higher = more binding, comparable within an allelic series); with HOXA4 [3] it was 9.7 upbm affinity estimate (log intensity, higher = more binding, comparable within an allelic series); with HOXA4 [4] it was 9.59 upbm affinity estimate (log intensity, higher = more binding, comparable within an allelic series).
On to AACGAATT, for which the binding signal with HOXA4 [1] is 10.3 upbm affinity estimate (log intensity, higher = more binding, comparable within an allelic series); in the test with HOXA4 [3], 11.6 upbm affinity estimate (log intensity, higher = more binding, comparable within an allelic series).
Take AGTAATTC: the binding signal with HOXA4 [1] is 10.4 upbm affinity estimate (log intensity, higher = more binding, comparable within an allelic series); with HOXA4 [3], 11.6 upbm affinity estimate (log intensity, higher = more binding, comparable within an allelic series).
With GTAAATAC, the binding signal is 10.3 upbm affinity estimate (log intensity, higher = more binding, comparable within an allelic series) with HOXA4 [1] and 11.3 upbm affinity estimate (log intensity, higher = more binding, comparable within an allelic series) in the test with HOXA4 [3].
Take CCTTCCCG: the binding signal is 9.88 upbm affinity estimate (log intensity, higher = more binding, comparable within an allelic series) with HOXA4 [1]; 9.86 upbm affinity estimate (log intensity, higher = more binding, comparable within an allelic series) with HOXA4 [2]; 9.79 upbm affinity estimate (log intensity, higher = more binding, comparable within an allelic series) with HOXA4 [3]; 9.89 upbm affinity estimate (log intensity, higher = more binding, comparable within an allelic series) in the test with HOXA4 [4].
CCTCCAGC: the binding signal was 9.79 upbm affinity estimate (log intensity, higher = more binding, comparable within an allelic series) with HOXA4 [1]; 9.82 upbm affinity estimate (log intensity, higher = more binding, comparable within an allelic series) with HOXA4 [2]; 9.83 upbm affinity estimate (log intensity, higher = more binding, comparable within an allelic series) in the test with HOXA4 [3]; 9.76 upbm affinity estimate (log intensity, higher = more binding, comparable within an allelic series) in the test with HOXA4 [4].
Consider GGACTCCC, for which the binding signal in the test with HOXA4 [1] was 9.88 upbm affinity estimate (log intensity, higher = more binding, comparable within an allelic series); with HOXA4 [2], 9.72 upbm affinity estimate (log intensity, higher = more binding, comparable within an allelic series); in the test with HOXA4 [3], 9.84 upbm affinity estimate (log intensity, higher = more binding, comparable within an allelic series); with HOXA4 [4] it was 9.79 upbm affinity estimate (log intensity, higher = more binding, comparable within an allelic series).
As to ACGTTAAT, the binding signal was 10.6 upbm affinity estimate (log intensity, higher = more binding, comparable within an allelic series) with HOXA4 [1]; 11.6 upbm affinity estimate (log intensity, higher = more binding, comparable within an allelic series) with HOXA4 [2]; 12.9 upbm affinity estimate (log intensity, higher = more binding, comparable within an allelic series) with HOXA4 [3]; 11 upbm affinity estimate (log intensity, higher = more binding, comparable within an allelic series) in the test with HOXA4 [4].
Take CAGACCTC: the binding signal in the test with HOXA4 [1] was 9.86 upbm affinity estimate (log intensity, higher = more binding, comparable within an allelic series); with HOXA4 [2] it was 9.83 upbm affinity estimate (log intensity, higher = more binding, comparable within an allelic series); with HOXA4 [3] it was 9.81 upbm affinity estimate (log intensity, higher = more binding, comparable within an allelic series); with HOXA4 [4], 9.9 upbm affinity estimate (log intensity, higher = more binding, comparable within an allelic series).
As to CGTCAATA, the binding signal with HOXA4 [1] is 10.2 upbm affinity estimate (log intensity, higher = more binding, comparable within an allelic series); with HOXA4 [3], 10.9 upbm affinity estimate (log intensity, higher = more binding, comparable within an allelic series).
As to GAGTAATA, the binding signal is 10.3 upbm affinity estimate (log intensity, higher = more binding, comparable within an allelic series) with HOXA4 [1]; 10.9 upbm affinity estimate (log intensity, higher = more binding, comparable within an allelic series) with HOXD13; 11.7 upbm affinity estimate (log intensity, higher = more binding, comparable within an allelic series) in the test with HOXA4 [3].
Regarding CAATTTAG, the binding signal in the test with HOXA4 [1] is 10.5 upbm affinity estimate (log intensity, higher = more binding, comparable within an allelic series); with HOXA4 [3], 12.1 upbm affinity estimate (log intensity, higher = more binding, comparable within an allelic series).
Take CTCATCTA: the binding signal in the test with HOXA4 [1] was 10.3 upbm affinity estimate (log intensity, higher = more binding, comparable within an allelic series); in the test with HOXA4 [3], 11.5 upbm affinity estimate (log intensity, higher = more binding, comparable within an allelic series).
Take CACCCTGG: the binding signal was 9.95 upbm affinity estimate (log intensity, higher = more binding, comparable within an allelic series) with HOXA4 [1]; 9.74 upbm affinity estimate (log intensity, higher = more binding, comparable within an allelic series) in the test with HOXA4 [2]; 9.78 upbm affinity estimate (log intensity, higher = more binding, comparable within an allelic series) with HOXA4 [3]; 9.87 upbm affinity estimate (log intensity, higher = more binding, comparable within an allelic series) with HOXA4 [4].
For CCAGCGGG, the binding signal in the test with HOXA4 [1] is 9.83 upbm affinity estimate (log intensity, higher = more binding, comparable within an allelic series); with HOXA4 [2], 9.65 upbm affinity estimate (log intensity, higher = more binding, comparable within an allelic series); with HOXA4 [3] it was 9.72 upbm affinity estimate (log intensity, higher = more binding, comparable within an allelic series); with HOXA4 [4] it was 9.76 upbm affinity estimate (log intensity, higher = more binding, comparable within an allelic series).
